# Test results taken from PubChem BioAssay.
# Active and inactive are the calls of the source.
# Tests used:
# [1] = small molecules captured by biotinylated probe aFSTL3 – biochemical, small-molecule microarray, fluorescence 635/667, stem cell growth factor project, primary screen (AID 1064); conditions: higher = more signal;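 also: measures binding of the biotinylated anti-FSTL3 antibody to printed compounds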
# [2] = binders from COS7 lysate, DM2A8 probe, primary screen, torsin A project, cell lysate, small-molecule microarray, fluorescence 635/667 (AID 1065); conditions: higher = more signal, COS7 lysate expressing mutant human TOR1A
# [3] = small molecules captured by biotinylated probe aFGF2 – biochemical, small-molecule microarray, fluorescence 635/667, stem cell growth factor project, primary screen (AID 1067); conditions: higher = more signal;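 also: measures binding of biotinylated aFGF2 protein to printed compounds on slides; z-score merges feature fluorescence and signal-to-noise across triplicate slides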
# [4] = small molecules captured by biotinylated probe aFGF10 – biochemical, small-molecule microarray, fluorescence 635/667, stem cell growth factor project, primary screen (AID 1071); conditions: higher = more signal;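 also: score merges 667 nm spot intensity and signal to noise from triplicate slides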
# [5] = biological target: Neurogenic locus notch homolog protein 2 (Homo sapiens) (UniProt Q04721); experiment: small molecules binding Notch2 protein – biochemical, small-molecule microarray, 635 nm fluorescence, stem cell growth factors, primary screen (AID 1073); conditions: higher = more signal
# [6] = biological target: Pro-neuregulin-1, membrane-bound isoform (Homo sapiens) (UniProt Q02297); experiment: small molecules binding neuregulin-1 protein – biochemical, small-molecule microarray, fluorescence 635/667, psychiatric disease protein project, primary screen (AID 1075); conditions: NRG1 binding, 635 nm fluorescence, higher = more signal;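 also: score combines 667 nm spot fluorescence with signal to noise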
# [7] = tested on: Neuregulin-1 EGF-like domain; experiment: small molecules binding NRG1 EGF domain – biochemical, small-molecule microarray, 635 nm fluorescence, primary screen (AID 1081); conditions: higher = more signal;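 also: binding of the protein to compounds printed on small-molecule microarray slides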
# [8] = FRG1 expression reporter modulators in myotubes – cell-based, C2C12 myotubes, firefly/Renilla luciferase, luminescence, FRG1 inhibition for FSHD, primary screen (AID 1084); conditions: FRG1 promoter luciferase, higher = more signal, called active from +8 up or from −8 down
# [9] = small molecules captured by biotinylated probe aFST – biochemical, small-molecule microarray, fluorescence 635/667, stem cell growth factor project, primary screen (AID 1086); conditions: higher = more signal;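 also: score merges 667 nm fluorescence with signal-to-noise of each printed compound spot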
# [10] = binders of probe aHhip on microarray, primary screen, stem cell growth factor project, biochemical, small-molecule microarray, fluorescence 635/667 (AID 1087); conditions: higher = more signal;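 also: score merges spot fluorescence at 667nm with spot signal to noise ratio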
# [11] = tested on: PRMT1 (protein arginine N-methyltransferase 1); experiment: small molecules binding arginine methyltransferase PRMT1 – biochemical, small-molecule microarray, 635 nm fluorescence, primary screen (AID 1088); conditions: higher = more signal;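 also: binding of Prmt1 protein to compounds spotted on small-molecule microarray slides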
# [12] = growth effects on S. cerevisiae YJM789 – YJM789 clinical isolate, OD600, 24 h, basal, primary screen (AID 1089); conditions: higher = more signal, called active from +8 up or from −8 down;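 also: growth of clinical yeast isolate S. cerevisiae YJM 789 seeded 1000 cells per well; test concentration not given here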
# [13] = S. pombe growth modifiers, basal conditions – strain 972, OD600, 24 h, no modulator, primary screen (AID 1090);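 also: basal condition with compound alone and no growth modifier present; test concentration not given here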; conditions: S. pombe 972 growth, higher = more signal, called active from +8 up or from −8 down
# [14] = budding yeast growth modifiers under rapamycin – strain BY4716, OD600, 96 h, primary screen (AID 1091); also: test concentration not given here; conditions: S. cerevisiae BY4716 + rapamycin, higher = more signal, called active from +8 up or from −8 down
# [15] = biological target: Torsin-1A-interacting protein 2 (Homo sapiens) (UniProt Q8NFQ8); experiment: small molecules binding lysate-expressed LULL1 – cell lysate, human LULL1 lysate, 635/667 nm fluorescence, primary screen (AID 1092); conditions: small-molecule microarray, hLULL1 lysate binding, 635 nm fluorescence; higher = more signal;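 also: probe is lysate of COS7 cells overexpressing human LULL1; score merges per-feature 667 nm fluorescence with signal-to-noise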
# [16] = optical density change of DRC41 E. coli – strain DRC41, OD650, 24 h, E. coli filamentation project, primary screen (AID 1093);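 also: MC1000 strain lacking acrAB efflux and sulA so SOS filamentation is blocked; test concentration not given here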; conditions: E. coli DRC41 growth, higher = more signal, called active from +8 up or from −8 down
# [17] = probe aLefty2 binding to arrayed compounds – biochemical, biotinylated probe, 635/667 nm fluorescence, primary screen (AID 1094); conditions: small-molecule microarray, higher = more signal;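 also: score merges spot fluorescence near 667 nm with spot signal-to-noise ratio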
# [18] = tested on: Noggin (protein binding on small-molecule microarray); experiment: small molecules binding Noggin protein – biochemical, 635/667 nm fluorescence, primary screen (AID 1095); conditions: 635 nm fluorescence, higher = more signal;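 also: score merges 667 nm feature fluorescence with signal to noise over triplicate slides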
# [19] = biological target: Neurogenic locus notch homolog protein 3 (Homo sapiens) (UniProt Q9UM47); experiment: small molecules binding NOTCH3 protein – biochemical, 635/667 nm fluorescence, primary screen (AID 1096); conditions: small-molecule microarray, 635 nm fluorescence, higher = more signal
# [20] = probe aEGFR binding to arrayed compounds – biochemical, biotinylated probe, 635/667 nm fluorescence, primary screen (AID 1097); conditions: small-molecule microarray, higher = more signal;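 also: probe is a biotinylated anti-EGFR antibody binding compounds printed on slides; score combines fluorescence near 667 nm and signal to noise of each spot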
# Sequence of Pro-neuregulin-1, membrane-bound isoform (Homo sapiens) (Q02297 whole entry, looked up, the tested form may be a part, canonical isoform): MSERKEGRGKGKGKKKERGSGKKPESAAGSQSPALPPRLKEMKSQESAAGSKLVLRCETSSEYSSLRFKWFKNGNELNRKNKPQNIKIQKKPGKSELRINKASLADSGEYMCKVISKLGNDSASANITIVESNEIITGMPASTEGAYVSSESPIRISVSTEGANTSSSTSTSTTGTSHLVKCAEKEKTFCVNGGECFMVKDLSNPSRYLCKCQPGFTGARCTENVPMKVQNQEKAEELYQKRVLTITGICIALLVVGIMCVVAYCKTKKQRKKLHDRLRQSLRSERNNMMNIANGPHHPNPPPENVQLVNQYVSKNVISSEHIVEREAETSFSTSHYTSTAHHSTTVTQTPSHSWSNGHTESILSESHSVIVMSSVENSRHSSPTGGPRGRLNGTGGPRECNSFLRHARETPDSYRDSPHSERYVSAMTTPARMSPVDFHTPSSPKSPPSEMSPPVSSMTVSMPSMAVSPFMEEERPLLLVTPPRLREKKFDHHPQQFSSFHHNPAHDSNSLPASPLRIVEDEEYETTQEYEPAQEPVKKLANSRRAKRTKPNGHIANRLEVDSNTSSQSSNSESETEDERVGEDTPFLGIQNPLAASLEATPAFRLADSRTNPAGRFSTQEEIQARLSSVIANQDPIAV
# Sequence of Neurogenic locus notch homolog protein 2 (Homo sapiens) (Q04721 whole entry, looked up, canonical isoform): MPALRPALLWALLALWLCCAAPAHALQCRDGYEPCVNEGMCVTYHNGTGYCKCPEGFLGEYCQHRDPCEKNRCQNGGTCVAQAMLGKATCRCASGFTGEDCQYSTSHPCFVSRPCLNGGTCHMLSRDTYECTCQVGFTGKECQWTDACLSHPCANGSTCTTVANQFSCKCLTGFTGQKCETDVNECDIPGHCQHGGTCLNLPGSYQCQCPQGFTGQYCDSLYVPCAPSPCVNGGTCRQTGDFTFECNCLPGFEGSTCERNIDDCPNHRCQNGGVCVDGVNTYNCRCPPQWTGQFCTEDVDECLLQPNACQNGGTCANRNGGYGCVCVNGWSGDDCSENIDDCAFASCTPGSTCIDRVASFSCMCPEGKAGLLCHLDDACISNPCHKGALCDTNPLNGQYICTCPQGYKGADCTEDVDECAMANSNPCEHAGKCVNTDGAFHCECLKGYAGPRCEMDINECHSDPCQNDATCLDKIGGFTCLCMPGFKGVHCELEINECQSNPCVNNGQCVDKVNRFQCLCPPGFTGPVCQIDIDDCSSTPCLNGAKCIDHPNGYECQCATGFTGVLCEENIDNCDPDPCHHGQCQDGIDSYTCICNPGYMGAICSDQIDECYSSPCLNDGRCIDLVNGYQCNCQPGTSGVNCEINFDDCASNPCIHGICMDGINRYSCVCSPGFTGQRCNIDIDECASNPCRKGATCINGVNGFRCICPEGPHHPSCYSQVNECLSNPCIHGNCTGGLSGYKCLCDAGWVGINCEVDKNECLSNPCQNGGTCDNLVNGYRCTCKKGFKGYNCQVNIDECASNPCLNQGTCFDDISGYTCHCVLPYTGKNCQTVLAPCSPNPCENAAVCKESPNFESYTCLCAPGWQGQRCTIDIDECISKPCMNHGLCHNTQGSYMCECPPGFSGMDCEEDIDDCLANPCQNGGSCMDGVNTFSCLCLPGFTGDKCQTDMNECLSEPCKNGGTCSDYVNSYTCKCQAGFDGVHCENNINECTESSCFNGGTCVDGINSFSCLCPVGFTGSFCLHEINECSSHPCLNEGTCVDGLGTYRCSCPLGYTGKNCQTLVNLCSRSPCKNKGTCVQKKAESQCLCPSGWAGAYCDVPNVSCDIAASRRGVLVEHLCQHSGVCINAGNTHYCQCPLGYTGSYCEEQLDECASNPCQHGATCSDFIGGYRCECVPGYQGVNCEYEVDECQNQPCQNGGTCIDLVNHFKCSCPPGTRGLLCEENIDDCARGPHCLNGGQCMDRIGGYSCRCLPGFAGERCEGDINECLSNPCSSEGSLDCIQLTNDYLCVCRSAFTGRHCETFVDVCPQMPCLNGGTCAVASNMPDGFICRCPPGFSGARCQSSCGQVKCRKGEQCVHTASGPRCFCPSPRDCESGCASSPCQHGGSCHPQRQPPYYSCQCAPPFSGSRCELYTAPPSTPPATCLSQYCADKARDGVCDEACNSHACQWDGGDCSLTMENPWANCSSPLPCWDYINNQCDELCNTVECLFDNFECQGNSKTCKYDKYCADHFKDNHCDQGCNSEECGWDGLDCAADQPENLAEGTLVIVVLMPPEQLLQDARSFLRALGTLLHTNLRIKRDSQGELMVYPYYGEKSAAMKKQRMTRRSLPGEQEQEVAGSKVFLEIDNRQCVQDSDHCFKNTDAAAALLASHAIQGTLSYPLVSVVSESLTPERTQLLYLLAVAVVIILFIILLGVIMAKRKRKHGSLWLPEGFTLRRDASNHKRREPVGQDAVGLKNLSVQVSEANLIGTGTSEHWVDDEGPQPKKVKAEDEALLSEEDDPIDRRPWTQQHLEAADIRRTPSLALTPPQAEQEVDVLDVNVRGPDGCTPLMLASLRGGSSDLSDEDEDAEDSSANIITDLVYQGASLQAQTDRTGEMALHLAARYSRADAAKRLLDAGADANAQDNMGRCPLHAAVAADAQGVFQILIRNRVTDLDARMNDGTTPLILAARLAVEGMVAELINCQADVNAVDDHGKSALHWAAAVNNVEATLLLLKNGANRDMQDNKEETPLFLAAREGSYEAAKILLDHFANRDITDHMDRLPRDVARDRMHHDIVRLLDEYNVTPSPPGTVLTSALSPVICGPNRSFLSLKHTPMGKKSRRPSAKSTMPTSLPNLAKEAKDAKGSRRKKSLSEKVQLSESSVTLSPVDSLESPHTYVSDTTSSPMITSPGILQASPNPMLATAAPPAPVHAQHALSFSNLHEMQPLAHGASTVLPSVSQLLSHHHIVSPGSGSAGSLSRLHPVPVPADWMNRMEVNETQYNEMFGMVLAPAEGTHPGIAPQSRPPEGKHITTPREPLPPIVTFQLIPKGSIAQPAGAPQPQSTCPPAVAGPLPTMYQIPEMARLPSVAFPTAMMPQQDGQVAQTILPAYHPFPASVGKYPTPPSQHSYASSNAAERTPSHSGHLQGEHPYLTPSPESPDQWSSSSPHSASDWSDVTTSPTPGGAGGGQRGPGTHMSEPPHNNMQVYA
# Sequence of Torsin-1A-interacting protein 2 (Homo sapiens) (Q8NFQ8 whole entry, looked up): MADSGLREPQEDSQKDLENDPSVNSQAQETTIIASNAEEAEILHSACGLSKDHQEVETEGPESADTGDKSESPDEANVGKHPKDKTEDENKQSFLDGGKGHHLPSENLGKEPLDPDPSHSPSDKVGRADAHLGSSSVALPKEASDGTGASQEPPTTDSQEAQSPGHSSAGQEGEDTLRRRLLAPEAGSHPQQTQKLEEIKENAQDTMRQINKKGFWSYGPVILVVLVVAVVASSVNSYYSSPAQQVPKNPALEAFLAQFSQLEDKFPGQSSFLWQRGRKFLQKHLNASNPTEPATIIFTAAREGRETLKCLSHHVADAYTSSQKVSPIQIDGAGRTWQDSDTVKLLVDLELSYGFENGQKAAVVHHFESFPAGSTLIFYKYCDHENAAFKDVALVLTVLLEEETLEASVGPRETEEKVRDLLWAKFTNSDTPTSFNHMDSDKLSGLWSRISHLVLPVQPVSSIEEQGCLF
structure (smiles),measurement,setting,value
CCCCCCCCCCC(O)C1C=CC2C(=O)N(c3ccccc3)C(=O)C2N1Nc1ccc([N+](=O)[O-])cc1 (stereo not given),composite z-score,[1],-0.325
same,composite z-score,[2],0.112
same,composite z-score,[3],-0.0107
same,composite z-score,[4],0.461
same,composite z-score,[5],1.44
same,composite z-score,[6],1.11
same,composite z-score,[7],1.05
same,z-score,[8],1.39 (inactive)
same,composite z-score,[9],0.574
same,composite z-score,[10],-0.199
same,composite z-score,[11],1.57
same,z-score,[12],0.0819 (inactive)
same,z-score,[13],0.23 (inactive)
same,z-score,[14],26.7 (active)
same,composite z-score,[15],3.25
same,z-score,[16],-0.734 (inactive)
same,composite z-score,[17],-0.0059
same,composite z-score,[18],0.186
same,composite z-score,[19],1.09
same,composite z-score,[20],-0.0828
CS(=O)(=O)CCOC(=O)C1=CC(c2ccc(CO)cc2)=CC(c2cccs2)N(Cc2cccc(OC(F)(F)F)c2)C=C1C(=O)OCCS(C)(=O)=O (stereo not given),composite z-score,[1],-0.398
same,composite z-score,[2],0.405
same,composite z-score,[3],0.024
same,composite z-score,[4],0.708
same,composite z-score,[5],1
same,composite z-score,[6],1.63
same,composite z-score,[7],0.999
same,z-score,[8],0.371 (inactive)
same,composite z-score,[9],1.14
same,composite z-score,[10],0.0139
same,composite z-score,[11],1.34
same,z-score,[12],-0.246 (inactive)
same,z-score,[13],-3.38 (inactive)
same,z-score,[14],2.41 (inactive)
same,composite z-score,[15],3.12
same,z-score,[16],-0.575 (inactive)
same,composite z-score,[17],-0.0833
same,composite z-score,[18],0.333
same,composite z-score,[19],0.856
same,composite z-score,[20],-0.0688
O=C(NCc1ccccc1)[C@@H]1c2ccccc2C(=O)N(Cc2cc(F)cc(C(F)(F)F)c2)[C@H]1c1ccc(CO)cc1,composite z-score,[1],-0.307
same,composite z-score,[2],0.582
same,composite z-score,[3],-0.0598
same,composite z-score,[4],0.0655
same,composite z-score,[5],0.558
same,composite z-score,[6],0.393
same,composite z-score,[7],1.32
same,z-score,[8],-1.67 (inactive)
same,composite z-score,[9],0.0906
same,composite z-score,[10],-0.179
same,composite z-score,[11],1.49
same,z-score,[12],0.314 (inactive)
same,z-score,[13],0.252 (inactive)
same,z-score,[14],-0.319 (inactive)
same,composite z-score,[15],2.82
same,z-score,[16],0.387 (inactive)
same,composite z-score,[17],-0.103
same,composite z-score,[18],0.561
same,composite z-score,[19],0.791
same,composite z-score,[20],0.021
COCC1C2CC[C@H]3C(OCc4ccc(F)cc4C(F)(F)F)OC[C@]4(C)[C@H]3C2=C(CN4C(=O)OC(C)(C)C)[C@H](C)C1COC (stereo not given in full),composite z-score,[1],0.409
same,composite z-score,[2],0.0838
same,composite z-score,[3],0.0807
same,composite z-score,[4],0.224
same,composite z-score,[5],1.58
same,composite z-score,[6],2.05
same,composite z-score,[7],0.782
same,z-score,[8],-0.255 (inactive)
same,composite z-score,[9],0.945
same,composite z-score,[10],-0.0672
same,composite z-score,[11],0.61
same,z-score,[12],-0.886 (inactive)
same,z-score,[13],1.04 (inactive)
same,z-score,[14],-0.2 (inactive)
same,composite z-score,[15],3.48
same,z-score,[16],-1.02 (inactive)
same,composite z-score,[17],0.522
same,composite z-score,[18],-0.761
same,composite z-score,[19],0.96
same,composite z-score,[20],0.0598
COC(=O)[C@@]1(Cc2ccc(F)cc2)[C@H]2c3cc(C(=O)N(C)C)n(Cc4ccccn4)c3C[C@H]2CN1C(=O)c1ccccc1,composite z-score,[1],0.449
same,composite z-score,[2],0.55
same,composite z-score,[3],0.25
same,composite z-score,[4],0.658
same,composite z-score,[5],1.65
same,composite z-score,[6],1.42
same,composite z-score,[7],1.38
same,z-score,[8],3.37 (inactive)
same,composite z-score,[9],1.55
same,composite z-score,[10],1.49
same,composite z-score,[11],0.837
same,z-score,[12],-0.602 (inactive)
same,z-score,[13],-0.306 (inactive)
same,z-score,[14],-0.545 (inactive)
same,composite z-score,[15],3.7
same,z-score,[16],-0.0591 (inactive)
same,composite z-score,[17],-0.153
same,composite z-score,[18],0.321
same,composite z-score,[19],1.01
same,composite z-score,[20],0.533
